Screening data from PubChem.
RAD52 anneal inh = RAD52 DNA annealing inhibitors, primary screen, biochemical, FRET, single point, set 2. inhibition, % at 18.7 µM. recombinant RAD52 DNA annealing, FRET fluorescence. actives 0.46% (n = 360,000). AID 651710, 2012;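 active = every replicate showing at least 50% inhibition; inconclusive = mean inhibition at least 50% but not in every replicate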
Target sequence (P43351 whole entry, looked up): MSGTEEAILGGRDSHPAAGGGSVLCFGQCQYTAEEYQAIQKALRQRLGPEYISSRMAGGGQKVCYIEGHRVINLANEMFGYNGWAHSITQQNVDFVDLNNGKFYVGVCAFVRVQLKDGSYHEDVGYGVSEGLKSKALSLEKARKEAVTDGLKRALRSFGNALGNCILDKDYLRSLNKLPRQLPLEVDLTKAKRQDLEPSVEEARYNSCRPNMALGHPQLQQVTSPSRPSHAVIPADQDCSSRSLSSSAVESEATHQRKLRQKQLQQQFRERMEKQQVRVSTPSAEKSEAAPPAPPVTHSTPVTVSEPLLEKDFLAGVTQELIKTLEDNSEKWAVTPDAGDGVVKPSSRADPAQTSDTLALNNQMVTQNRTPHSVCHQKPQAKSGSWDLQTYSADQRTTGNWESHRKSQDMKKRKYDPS
MLL AF4-AF9 inh = inhibitors of AF4 peptide binding to AF9, primary screen, biochemical, AlphaScreen, biotin-AF4 peptide, FLAG-AF9, single point. AID 651704, 2012. inhibition, % at 10 µM. Protein AF-9 (Homo sapiens), P42568. actives 0.47% (n = 350,000);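 active = every replicate reaching a set inhibition limit, whatever the replicate mean, cut at about 25% in these data; inconclusive = mean inhibition reaches that limit but some replicates miss it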;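 note: 0% = plate neutral control median and 100% = total signal loss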
INS-1E GSIS act = GLuc luminescence reporter in INS-1E cells, primary screen for activators of glucose-dependent secretion of insulin | INS-1E GLuc reporter insulin secretion, 2-3 h | activation, % at 16.6 µM | actives 0.61% (n = 370,000);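 active = lowest replicate activation of at least 40%, so every replicate reaches that level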;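 note: 0% = median of neutral control wells and 100% = median of IBMX positive control wells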
RAD54 inh = inhibitors of human RAD54 branch migration, primary screen, biochemical, fluorescence, single point; RAD54 Holliday junction branch migration, FAM/BHQ fluorescence; inhibition, % at 10.4 µM; actives 0.14% (n = 360,000); AID 602329, 2012;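 active = mean normalized replicate activity at least 40 and at least half of replicates scoring 40 or more; inconclusive = only one of the two criteria met; inactive = mean below 40 and under half of replicates reaching 40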;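 note: 0% = median of neutral control wells and 100% = median of positive control wells; inhibitors cause a drop in the FAM fluorescence signal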
DENV2 CPE rescue = inhibitors of DENV2 cytopathic effect, primary screen, cell-based, plate reader, single concentration; DENV2-infected cells, cytopathic effect rescue; CPE inhibition, % at 9.99 µM; actives 1.7% (n = 350,000); in the data active = CPE inhibition above about 20%, passing the limit was not always enough; inconclusive = no clear call, values can overlap the other calls; tested in BHK-21 cells;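 note: 0% = median of neutral control wells and 100% = median of positive control wells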
An asterisk follows results filed as active; u = inconclusive; x = no result shown. Only some compounds are listed: those with a hit (about 3.1% of all), similar ones and a draw of the others.

SMILES | RAD52 anneal inh | MLL AF4-AF9 inh | INS-1E GSIS act | RAD54 inh | DENV2 CPE rescue
COc1ccc(CN2CCC(C(=O)NC(c3ccc4c(c3)OCO4)c3ccccn3)CC2)cc1 (stereo unspecified) | -12 | 1 | -5 | -5 | 100*
CC(=O)NC[C@H]1[C@@H](c2ccc(-c3ccccc3F)cc2)[C@@H](CO)N1C(C)=O | -13 | 0 | -3 | -3 | 41*
C[C@@H]1CN([C@@H](C)CO)C(=O)Cc2cc(NS(=O)(=O)c3ccccc3)ccc2O[C@@H]1CN(C)Cc1ccc(-c2ccccc2)cc1 | 13 | -3 | -2 | -7 | 44*
C[C@@H]1CN([C@H](C)CO)C(=O)Cc2cc(NS(=O)(=O)c3ccccc3)ccc2O[C@@H]1CN(C)Cc1ccc(Cl)c(Cl)c1 | 14 | -1 | -16 | -1 | 8
Cc1ccc(S(=O)(=O)Nc2ccc3c(c2)CC(=O)N([C@@H](C)CO)C[C@@H](C)[C@H](CN(C)Cc2ccncc2)O3)cc1 | 21 | 1 | -1 | -17 | 37*
COc1ccc(CN(C)C[C@H]2Oc3ccc(NS(=O)(=O)c4ccc(Cl)cc4)cc3CC(=O)N([C@@H](C)CO)C[C@@H]2C)cc1 | 41 | 9 | -21 | 2 | 25*
Cc1ccc(S(=O)(=O)Nc2ccc3c(c2)CC(=O)N([C@H](C)CO)C[C@H](C)[C@@H](CN(C)Cc2ccc(-c4ccccc4)cc2)O3)cc1 | 67* | 6 | -9 | 3 | -7
CC(=O)NC[C@@H]1[C@H](c2ccc(-c3ccccc3F)cc2)[C@H](CO)N1C(=O)C1CC1 | -8 | -1 | -7 | 5 | 0
C[C@H]1CN([C@@H](C)CO)C(=O)c2cccc(NS(=O)(=O)c3ccccc3)c2O[C@@H]1CN(C)C(=O)Nc1ccccc1 | 16 | -11 | 14 | -11 | 6
CCC(=O)Nc1ccc2c(c1)C(=O)N(C)C[C@@H](OC)[C@@H](C)CN(Cc1ccccc1C(=O)O)[C@@H](C)CO2 | 0 | -11 | -1 | 12 | -17
Cc1ccc(S(=O)(=O)N(C)C[C@@H]2Oc3ccc(NC(=O)NC4CCCCC4)cc3C(=O)N([C@H](C)CO)C[C@@H]2C)cc1 | 20 | 0 | -24 | -9 | 28*
C[C@H](O)C#Cc1ccc2c(c1)O[C@H](CN(C)C(=O)CC1CC1)[C@H](C)CN([C@@H](C)CO)S2(=O)=O | 5 | 0 | 18 | 1 | -1
COc1ccc(S(=O)(=O)Nc2ccc3c(c2)CC(=O)N([C@H](C)CO)C[C@@H](C)[C@H](CN(C)Cc2ccc(-c4ccccc4)cc2)O3)cc1 | -2 | -2 | -1 | -7 | 57*
Cc1ccc(S(=O)(=O)N(C)C[C@@H]2Oc3ccc(NC(=O)c4ccncc4)cc3C(=O)N([C@H](C)CO)C[C@H]2C)cc1 | 4 | 0 | -10 | -8 | 31*
C[C@@H]1CCCCO[C@H](CN(C)Cc2ccc(C(F)(F)F)cc2)[C@@H](C)CN([C@@H](C)CO)C(=O)c2cc(NS(=O)(=O)c3cn(C)cn3)ccc2O1 | 8 | 3 | -15 | -1 | -6
Cc1ccc(C(NC(=O)C2CCN(Cc3ccc(Oc4ccccc4)cc3)CC2)c2ccccn2)cc1 (stereo unspecified) | -22 | -2 | x | -11 | 4
C[C@@H]1CCCCO[C@H](CN(C)C(=O)Nc2ccc(C(F)(F)F)cc2)[C@H](C)CN([C@H](C)CO)C(=O)c2cc(NS(=O)(=O)c3cccs3)ccc2O1 | -10 | -2 | -2 | 21 | -5
CC(=O)NC[C@@H]1[C@H](c2ccc(-c3ccccc3)cc2)[C@H](CO)N1C(=O)C1CC1 | -10 | -10 | -8 | 9 | 76*
O=C(NC(c1ccc(Cl)cc1)c1cnccn1)C1CCN(Cc2ccc(Oc3ccccc3)cc2)CC1 (stereo unspecified) | -46 | 3 | x | -9 | 84*
CC(=O)N1[C@H](CO)[C@@H](c2ccc(-c3cccc(F)c3)cc2)[C@H]1CNC(=O)C1CC1 | x | x | -15 | 5 | 124*
CC(=O)N1[C@H](CO)[C@H](c2ccc(-c3ccccc3F)cc2)[C@@H]1CNC(C)C | 5 | 0 | 3 | x | 1
CNC[C@@H]1Oc2ccc(NS(=O)(=O)c3ccc(C)cc3)cc2CC(=O)N([C@H](C)CO)C[C@H]1C | 2 | -2 | 1 | -5 | 42*
Cc1ccc(S(=O)(=O)Nc2ccc3c(c2)CC(=O)N([C@@H](C)CO)C[C@H](C)[C@H](CN(C)Cc2ccncc2)O3)cc1 | -6 | 1 | 1 | 3 | 5
CC(=O)NC[C@H]1[C@H](c2ccc(-c3ccccc3F)cc2)[C@@H](CO)N1C(=O)C1CC1 | -78 | 0 | 4 | 4 | 81*
O=C(c1ccncc1)N1C[C@@H]2[C@H](c3ccccc31)[C@@H](CO)N2C(=O)Nc1ccccc1Cl | 7 | 0 | 1 | -12 | u
SMILES | RAD52 anneal inh | MLL AF4-AF9 inh | INS-1E GSIS act | RAD54 inh | DENV2 CPE rescue
COc1ccc(-c2ccc3c(c2)O[C@@H](CN(C)C(C)=O)[C@@H](C)CN([C@H](C)CO)S3(=O)=O)cc1 | 13 | -3 | -9 | 5 | -12
C[C@H](CO)N1C[C@H](C)[C@@H](CN(C)Cc2ccc(C(=O)O)cc2)OCCCC[C@H](C)Oc2ccc(NS(=O)(=O)c3ccc(Cl)cc3)cc2C1=O | 14 | 0 | 4 | -6 | u
C[C@@H]1CCCCO[C@@H](CN(C)C(=O)C2CCCCC2)[C@H](C)CN([C@@H](C)CO)C(=O)c2cc(NC(=O)Nc3ccccc3)ccc2O1 | -4 | 1 | -1 | -4 | -2
C[C@H](CO)N1C[C@H](C)[C@H](CN(C)C(=O)Nc2ccc3c(c2)OCO3)Oc2ccc(NS(C)(=O)=O)cc2C1=O | 17 | -6 | 5 | 2 | 0
C[C@H](CO)N1C[C@H](C)[C@H](CN(C)Cc2ccc3c(c2)OCO3)Oc2c(NC(=O)C3CCOCC3)cccc2C1=O | -6 | -2 | 12 | -3 | -7
C[C@@H]1CN([C@H](C)CO)C(=O)c2cc(NS(=O)(=O)c3ccc(Cl)cc3)ccc2O[C@@H](C)CCCCO[C@@H]1CN(C)C(=O)Cc1ccccc1 | -14 | -1 | -21 | 2 | -1
Cc1cc(C(=O)Nc2ccc3c(c2)C(=O)N(C)[C@H]2CC[C@@H](CC(=O)N[C@@H](C)c4ccccc4)O[C@H]2CO3)no1 | -6 | 1 | -1 | 0 | 97*
C[C@@H]1CN([C@H](C)CO)C(=O)Cc2cc(NS(=O)(=O)c3ccccc3)ccc2O[C@@H]1CN(C)Cc1ccc(-c2ccccc2)cc1 | -8 | 0 | 2 | -7 | 56*
C[C@@H]1CCCCO[C@@H](CN(C)CC2CCCCC2)[C@H](C)CN([C@H](C)CO)C(=O)c2cc(NC(=O)Cc3ccccc3)ccc2O1 | 11 | -3 | -12 | 6 | -1
